# Measured values reported in PubChem BioAssay (EPA / NIEHS).
# Records with an inconclusive call do not appear. The source made the active and inactive calls. Rule for the calls, unless noted: active = hit-call score of the fitted dose curve at least 0.9, where 1 is the maximum; inactive = score below 0.9.
# Experiments:
# [1] = IUF_NPC2a_radial_glia_migration_120hr: Leibniz Research Institute for Environmental Medicine (IUF) 120-hour Neural Progenitor Cell Migration Assay for Radial Glia Migration (NPC2a) (AID 2284298)
# In short: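 In this multiplexed test, fetal hNPC spheres migrate radially on poly-D-lysine/laminin in N2 medium (37C, 5% CO2, pH 7.2-7.6) under continuous compound exposure over five days. Migration is scored at 120 h from automated Hoechst nuclear imaging.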
# [2] = IUF_NPC2a_radial_glia_migration_72hr: Leibniz Research Institute for Environmental Medicine (IUF) 72-hour Neural Progenitor Cell Migration Assay for Radial Glia Migration (NPC2a) (AID 2284299)
# In short: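 Spheres of human primary neural progenitors migrate on poly-D-lysine/laminin under compound exposure at 37C, 5% CO2. The 72 h radial glia migration distance comes from brightfield images, measured manually.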
# [3] = IUF_NPC2b_neuronal_migration_120hr: Leibniz Research Institute for Environmental Medicine (IUF) 120-hour Neural Progenitor Cell Migration Assay for Neuron Migration (NPC2b) (AID 2284300)
# In short: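 Neurons identified by TUBB3 immunostaining and Hoechst nuclei; migration distance measured automatically on fixed wells at 120 h, normalized to glia migration. Exposure spanned five days of differentiation in N2 medium, seven test concentrations.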
# [4] = IUF_NPC3_neuronal_differentiation_120hr: Leibniz Research Institute for Environmental Medicine (IUF) 120-hour Neuronal Differentiation Assay (NPC3) (AID 2284301)
# In short: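 Value is percent TUBB3-positive neurons among Hoechst-stained nuclei in the migration area, scored by trained CNN after 120 h differentiation. Primary hNPC spheres on poly-D-lysine/laminin, N2 medium, continuous dosing from day 0, half-refeed day 3; DMSO reference.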
# [5] = IUF_NPC4_neurite_length_120hr: Leibniz Research Institute for Environmental Medicine (IUF) 120-hour Neuronal Morphology Assay for Neurite Length (NPC4) (AID 2284302)
# In short: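 Neurite length, the mean in um across TUBB3-stained neurons, is derived by skeletonization of high-content images after 120 h differentiation. Compound exposure, 7 concentrations plus solvent control, ran from plating of hNPC spheres on poly-D-lysine/laminin, with medium half-replaced on day 3.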
# [6] = IUF_NPC4_neurite_area_120hr: Leibniz Research Institute for Environmental Medicine (IUF) 120-hour Neuronal Morphology Assay for Neurite Area (NPC4) (AID 2284305; active = hit-call score of the fitted dose curve at least 0.9, where 1 is the maximum)
# In short: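 Neurite area (pixels, nuclei excluded) of TUBB3-positive neurons from hNPC spheres differentiating 5 days under continuous exposure at 37 C, 5% CO2. High-content imaging; loss of signal versus DMSO control across 7 concentrations.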
# [7] = IUF_NPC2-5_cytotoxicity_72hr: Cytotoxicity Assessment at 72 hours in the Leibniz Research Institute for Environmental Medicine (IUF) Neural Progenitor Cell Migration and Differentiation Assay for Cytotoxicity (NPC2-5) (AID 2284306; active = hit-call score of the fitted dose curve at least 0.9, where 1 is the maximum;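 note: LDH release into supernatant measured by resorufin fluorescence marking membrane damage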)
# In short: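 Membrane-integrity cytotoxicity at 72 h, read as LDH-driven resorufin fluorescence in supernatant. hNPC spheres from fetal cortex differentiate on coated plates in N2 medium, 37C, 5% CO2; seven serial compound concentrations plus solvent control (DMSO ≤0.1%).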
# [8] = IUF_NPC2-5_cytotoxicity_120hr: Cytotoxicity Assessment at 120 hours in the Leibniz Research Institute for Environmental Medicine (IUF) Neural Progenitor Cell Migration and Differentiation Assay (NPC2-5) (AID 2284307; active = hit-call score of the fitted dose curve at least 0.9, where 1 is the maximum;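 for AC50: LDH released into supernatant as membrane damage marker via resorufin fluorescence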)
# In short: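 Fluorescence (RFU) from LDH-driven resazurin reduction in medium supernatants measured loss of membrane integrity after 120 h of compound exposure of differentiating primary human neural progenitor spheres on an extracellular matrix.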
# [9] = IUF_NPC2-5_cell_number_120hr: Cell Number Assessment at 120 hours in the Leibniz Research Institute for Environmental Medicine (IUF) Neural Progenitor Cell Migration and Differentiation Assay (NPC2-5) (AID 2284308);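 note: count of Hoechst-stained nuclei in migration zone around plated human neural progenitor spheres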
# In short: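 Cell number is taken as all Hoechst-positive nuclei detected in the area into which cells migrate out of the sphere, scored at 120 h and referenced to DMSO solvent control, which was kept at no more than 0.1%.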
# [10] = IUF_NPC2-5_viability_120hr: Viability Assessment at 120 hours in the Leibniz Research Institute for Environmental Medicine (IUF) Neural Progenitor Cell Migration and Differentiation Assay (NPC2-5) (AID 2284312)
# In short: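 Alamar blue resorufin fluorescence read after 5 days of differentiation, with compound present from day 0 and replenished at day 3. Primary hNPC spheres on laminin-coated plates, 37C; seven concentrations plus solvent control, fitted against DMSO.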
# [11] = IUF_NPC1_cytotoxicity_72hr: Cytotoxicity Assessment at 72 hours in the Leibniz Research Institute for Environmental Medicine (IUF) Neural Progenitor Cell Proliferation Assay (NPC1) (AID 2284332; active = hit-call score of the fitted dose curve at least 0.9, where 1 is the maximum;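 note: rising LDH signal means more cytotoxicity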)
# In short: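 Readout is fluorescence from LDH-dependent resazurin conversion, sampled from culture medium after compound contact lasting 72 h. Each well holds one 0.25-0.35 mm human progenitor sphere kept at 37C, 5% CO2 with EGF and FGF.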
# [12] = CCTE_Shafer_MEA_dev_per_burst_spike_percent: CCTE's Neural Network Formation Assay for Percent of Spikes in a Burst, Shafer Lab (AID 2284032)
# In short: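 Value is trapezoidal AUC over recordings on days 5, 7, 9 and 12 of the well-mean fraction of spikes falling in single-electrode bursts; rat cortical cultures exposed continuously from plating, treatment renewed DIV 5 and 9, fitted downward against DMSO.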
# [13] = CCTE_Shafer_MEA_dev_active_electrodes_number: CCTE's Neural Network Formation Assay for Number of Active Electrodes, Shafer Lab (AID 2284040; active = hit-call score of the fitted dose curve at least 0.9, where 1 is the maximum)
# In short: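 Developing rat cortical networks on MEAs, exposed DIV 0–12. Value is the AUC of active-electrode counts (≥5 spikes/min) from days 5, 7, 9, 12, relative to DMSO.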
# [14] = CCTE_Shafer_MEA_dev_burst_rate: CCTE's Neural Network Formation Assay for Burst Rate, Shafer Lab (AID 2284042)
# In short: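 Exposure ran continuously over 12 days of network development in rat cortical cultures, with compound refreshed during full media changes on DIV 5 and 9. Single-electrode bursts per recording time, well-mean over active electrodes, trapezoidal AUC across days 5–12, fitted downward relative to DMSO.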
# [15] = CCTE_Shafer_MEA_dev_burst_duration_mean: CCTE's Neural Network Formation Assay for Mean Burst Duration, Shafer Lab (AID 2284045);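 for AC50: curve fitted for loss meaning shorter burst duration than DMSO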
# In short: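 Mean single-electrode burst duration (first to last spike), averaged over bursting electrodes per well, then integrated as area-under-curve across recordings at days 5, 7, 9 and 12. Rat cortical cultures on MEAs, compound present from plating, refreshed at feeds.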
# [16] = CCTE_Shafer_MEA_dev_interburst_interval_mean: CCTE's Neural Network Formation Assay for Mean Interburst Interval, Shafer Lab (AID 2284046);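 note: well-mean interburst interval of bursting electrodes as AUC over four recording days; curve fitted for decrease in interburst interval relative to DMSO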
# In short: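 Primary rat cortical neurons on PEI-coated 48-well MEA plates (laminin added with cells at plating) (16 electrodes/well), exposed from plating day 0 with renewal at DIV 5 and 9. Mean inter-burst interval averaged over bursting electrodes, AUC across days 5, 7, 9, 12; DMSO baseline.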
# [17] = CCTE_Shafer_MEA_dev_inter_network_spike_interval_mean: CCTE's Neural Network Formation Assay for Mean Inter-network Spike Interval, Shafer Lab (AID 2284047)
# In short: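 Mean time between consecutive network-spike peaks, recorded extracellularly (adaptive spike detection) on DIV 5, 7, 9 and 12, summarized as trapezoidal AUC. Rat cortical cultures on MEAs dosed continuously days 0–12, re-dosed at feeds; loss-of-signal fit relative to DMSO.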
# [18] = CCTE_Shafer_MEA_dev_network_spike_number: CCTE's Neural Network Formation Assay for Number of Network Spikes, Shafer Lab (AID 2284048);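 note: synchronized bursts across electrodes counted on days 5 7 9 12 and integrated as AUC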
# In short: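 Number of network spikes (coordinated firing across electrodes) recorded on days 5, 7, 9 and 12 and summarised as area under the curve. Rat cortical cultures on MEA, continuous compound exposure with full medium/treatment exchange at DIV 5 and 9.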
# [19] = CCTE_Shafer_MEA_dev_network_spike_peak: CCTE's Neural Network Formation Assay for Mean Number of Electrodes in Network Spike, Shafer Lab (AID 2284049)
# In short: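 Rat cortical primary culture, 1.5 x 10^5 cells/well, 48-well MEA (16 electrodes/well). Dosing day 0 through DIV 12, full media/compound exchange DIV 5, 9. AxIS adaptive spike detection; AUC over days 5/7/9/12; loss-of-signal vs DMSO.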
# [20] = CCTE_Shafer_MEA_dev_spike_duration_mean: CCTE's Neural Network Formation Assay for Mean Spike Duration, Shafer Lab (AID 2284051);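 note: mean network spike duration pooled as area under curve over DIV 5 to 12 recordings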
# In short: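 Spontaneous activity was recorded on days 5, 7, 9 and 12 from rat cortical cultures grown on microelectrode arrays and dosed continuously from day 0, with media and compound renewed after the DIV 5 and 9 recordings. Network-spike duration was collapsed by area under the curve.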
smiles,measurement,setting,value
Oc1cccc2ccccc12,outcome,[1],inactive
same,outcome,[2],inactive
same,outcome,[3],inactive
same,outcome,[4],inactive
same,outcome,[5],inactive
same,outcome,[6],inactive
same,outcome,[7],inactive
same,AC50,[8],0.216 µM (active)
same,outcome,[9],inactive
same,outcome,[10],inactive
same,outcome,[11],inactive
NC(N)=Nc1nc(CSCCC(N)=NS(N)(=O)=O)cs1,outcome,[12],inactive
same,outcome,[13],inactive
same,outcome,[14],inactive
same,outcome,[15],inactive
same,outcome,[16],inactive
same,outcome,[17],inactive
same,outcome,[18],inactive
same,outcome,[19],inactive
same,outcome,[20],inactive
same,outcome,[1],inactive
same,outcome,[2],inactive
same,outcome,[3],inactive
same,outcome,[4],inactive
same,outcome,[5],inactive
same,outcome,[6],inactive
same,outcome,[7],inactive
same,outcome,[8],inactive
same,outcome,[9],inactive
same,outcome,[10],inactive
same,outcome,[11],inactive
CC1(C)S[C@@H]2[C@H](NC(=O)[C@H](N)c3ccccc3)C(=O)N2[C@H]1C(=O)O,outcome,[12],inactive
same,outcome,[13],inactive
same,outcome,[14],inactive
same,AC50,[15],22.6 µM (active)
same,outcome,[16],inactive
same,outcome,[17],inactive
same,outcome,[18],inactive
same,outcome,[19],inactive
same,outcome,[20],inactive
CN(C)CCC(c1ccc(Cl)cc1)c1ccccn1 (stereo not given),outcome,[12],inactive
same,outcome,[13],inactive
same,outcome,[14],inactive
same,outcome,[15],inactive
same,outcome,[16],inactive
same,outcome,[17],inactive
same,outcome,[18],inactive
same,outcome,[19],inactive
same,outcome,[20],inactive
same,outcome,[1],inactive
same,outcome,[2],inactive
same,outcome,[3],inactive
same,outcome,[4],inactive
same,outcome,[5],inactive
same,outcome,[6],inactive
same,outcome,[7],inactive
same,outcome,[8],inactive
same,outcome,[9],inactive
same,outcome,[10],inactive
same,outcome,[11],inactive
